# Data reported in publication PMC5540273 (PLoS ONE, 2017).
# System: EPHB6
# 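Further: kd values determined as follow-up on hits from a single-replicate KINOMEscan panel screen.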
row,SMILES,Kd [µM]
1,FC(F)(F)c1ccccc1-c1cc(-c2c[nH]nc2-c2ccccn2)ccn1 [GW679396],8.5
2,COC(=O)C(NC(=O)NC1CCN(c2ccnc(Nc3ccc(F)cc3)n2)C1)c1ccccc1 (centres unmarked) [GSK1379712],0.058
3,Nc1ncnc2occ(-c3ccc4c(c3)CCN4C(=O)Cc3cc(F)ccc3F)c12 [GSK2645446],0.5
4,COc1ccc(Nc2nccc(N3CCC(NC(=O)C(C)c4ccc(Cl)cc4)CC3)n2)cc1 (centres unmarked) [GSK1379812],> 10

# System: ERBB2
row,SMILES,Kd [µM]
1,CS(=O)(=O)CCNCc1nc(-c2ccc3ncnc(Nc4ccc(OCc5ccccc5)c(Cl)c4)c3c2)cs1.Cl [GW582764],0.004
2,COc1cc2ncnc(Nc3cccc(Br)c3)c2cc1OC.Cl [GI230329],0.085
3,CS(=O)(=O)CCNCc1nc(-c2ccc3ncnc(Nc4ccc5c(cnn5Cc5ccccc5)c4)c3c2)cs1.Cl.Cl [GW569716],0.0011
4,Cn1cncc1-c1cc2c(Nc3ccc(OCc4ccccc4)cc3)ncnc2cn1 [GW281179],0.017

# System: T1, ERK8
# T1 construct: gene MAPK15
row,SMILES,Kd [µM]
1,O=C(Nc1n[nH]c2nc(-c3cccs3)c(Br)cc12)C1CC1 [SB-735297],0.13
2,O=C(Nc1n[nH]c2cc(-c3ccsc3)ccc12)C1CC1 [SB-732932],0.048
3,Cc1cccc2c(-c3ccncn3)c(-c3ccc(F)cc3)nn12 [GW515532],> 10
